Test results: paper PMC11006913

How the values were obtained:
Assay in all cases: PBM; 200 nM protein, PBS
Settings in all cases: dsDNA, one strand shown
HESX1 [1] = biological target: HESX1 (Homo sapiens, UniProt Q9UBX0 95-180, R165K)
HESX1 [2] = biological target: HESX1 (Homo sapiens, UniProt Q9UBX0 95-180)
ALX1 [3] = biological target: ALX1 (Homo sapiens, UniProt Q15699 118-204, L144V)
ALX1 [4] = biological target: ALX1 (Homo sapiens, UniProt Q15699 118-204, L144R)
HESX1 [5] = biological target: HESX1 (Homo sapiens, UniProt Q9UBX0 95-180, P111T)
HESX1 [6] = biological target: HESX1 (Homo sapiens, UniProt Q9UBX0 95-180, F115L)
ALX1 [7] = biological target: ALX1 (Homo sapiens, UniProt Q15699 118-204)
HESX1 [8] = biological target: HESX1 (Homo sapiens, UniProt Q9UBX0 95-180, R109Q)
PRRX1 [9] = biological target: PRRX1 (Homo sapiens, UniProt P54821 80-166, F113S)
PRRX1 [10] = biological target: PRRX1 (Homo sapiens, UniProt P54821 80-166)
ALX4 [11] = biological target: ALX4 (Homo sapiens, UniProt Q9H161 200-286)
ALX4 [12] = biological target: ALX4 (Homo sapiens, UniProt Q9H161 200-286, Q225E)
SHOX = SHOX (Homo sapiens, UniProt O15266 103-189, R173C)
PROP1 [13] = biological target: PROP1 (Homo sapiens, UniProt O75360 56-141)
PROP1 [14] = biological target: PROP1 (Homo sapiens, UniProt O75360 56-141, R99H)
ALX3 = ALX3 (Homo sapiens, UniProt O95076 139-225, L168Q)
PROP1 [15] = biological target: PROP1 (Homo sapiens, UniProt O75360 56-141, F88S)
Chain of PROP1 (Homo sapiens, UniProt O75360 56-141, F88S) (O75360 56-141 F88S): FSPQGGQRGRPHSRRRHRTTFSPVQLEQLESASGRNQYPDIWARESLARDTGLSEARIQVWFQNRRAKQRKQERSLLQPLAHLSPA

Chain of HESX1 (Homo sapiens, UniProt Q9UBX0 95-180) (Q9UBX0 95-180): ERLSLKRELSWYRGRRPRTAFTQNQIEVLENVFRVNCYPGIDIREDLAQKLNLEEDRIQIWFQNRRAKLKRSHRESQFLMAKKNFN
Chain of ALX4 (Homo sapiens, UniProt Q9H161 200-286) (Q9H161 200-286): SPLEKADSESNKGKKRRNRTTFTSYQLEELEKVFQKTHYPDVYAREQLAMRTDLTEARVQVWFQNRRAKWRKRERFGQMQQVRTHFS
Chain of HESX1 (Homo sapiens, UniProt Q9UBX0 95-180, P111T) (Q9UBX0 95-180 P111T): as the sequence (Q9UBX0 95-180) above, with P17T counted along it
Chain of PRRX1 (Homo sapiens, UniProt P54821 80-166, F113S) (P54821 80-166 F113S): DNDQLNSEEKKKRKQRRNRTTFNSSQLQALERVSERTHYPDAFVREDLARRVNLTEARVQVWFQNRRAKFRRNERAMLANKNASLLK
Chain of ALX4 (Homo sapiens, UniProt Q9H161 200-286, Q225E) (Q9H161 200-286 Q225E): as the sequence (Q9H161 200-286) above, with Q26E counted along it
Chain of HESX1 (Homo sapiens, UniProt Q9UBX0 95-180, F115L) (Q9UBX0 95-180 F115L): as the sequence (Q9UBX0 95-180) above, with F21L counted along it
Chain of PRRX1 (Homo sapiens, UniProt P54821 80-166) (P54821 80-166): as the sequence (P54821 80-166 F113S) above, with S34F counted along it
Chain of HESX1 (Homo sapiens, UniProt Q9UBX0 95-180, R165K) (Q9UBX0 95-180 R165K): as the sequence (Q9UBX0 95-180) above, with R71K counted along it
Chain of HESX1 (Homo sapiens, UniProt Q9UBX0 95-180, R109Q) (Q9UBX0 95-180 R109Q): as the sequence (Q9UBX0 95-180) above, with R15Q counted along it
Chain of PROP1 (Homo sapiens, UniProt O75360 56-141) (O75360 56-141): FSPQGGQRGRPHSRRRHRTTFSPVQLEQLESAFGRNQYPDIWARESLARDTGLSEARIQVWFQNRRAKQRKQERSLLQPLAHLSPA
Chain of ALX1 (Homo sapiens, UniProt Q15699 118-204, L144V) (Q15699 118-204 L144V): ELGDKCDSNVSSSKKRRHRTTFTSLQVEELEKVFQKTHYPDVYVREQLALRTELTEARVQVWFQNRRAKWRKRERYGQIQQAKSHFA
Chain of ALX1 (Homo sapiens, UniProt Q15699 118-204, L144R) (Q15699 118-204 L144R): as the sequence (Q15699 118-204 L144V) above, with V27R counted along it
Chain of PROP1 (Homo sapiens, UniProt O75360 56-141, R99H) (O75360 56-141 R99H): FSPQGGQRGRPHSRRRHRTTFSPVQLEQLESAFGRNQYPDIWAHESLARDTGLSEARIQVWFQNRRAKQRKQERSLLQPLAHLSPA
Chain of ALX1 (Homo sapiens, UniProt Q15699 118-204) (Q15699 118-204): as the sequence (Q15699 118-204 L144V) above, with V27L counted along it
Chain of ALX3 (O95076 139-225 L168Q): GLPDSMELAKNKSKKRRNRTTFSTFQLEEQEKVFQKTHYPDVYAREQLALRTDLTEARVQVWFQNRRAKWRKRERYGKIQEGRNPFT
Chain of SHOX (O15266 103-189 R173C): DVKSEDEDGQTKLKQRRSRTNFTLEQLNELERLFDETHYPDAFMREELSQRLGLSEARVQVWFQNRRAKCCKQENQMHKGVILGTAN

For CTGCATTA, the binding signal (HESX1 [1]) was 7.23 upbm affinity estimate (log intensity, higher = more binding, comparable within an allelic series), the binding signal (HESX1 [2]) was 7.34 upbm affinity estimate (log intensity, higher = more binding, comparable within an allelic series) and the binding signal (ALX1 [3]) was 8.85 upbm affinity estimate (log intensity, higher = more binding, comparable within an allelic series). The binding signal (ALX1 [4]) was 8.64 upbm affinity estimate (log intensity, higher = more binding, comparable within an allelic series), the binding signal (HESX1 [5]) was 7.12 upbm affinity estimate (log intensity, higher = more binding, comparable within an allelic series) and the binding signal (HESX1 [6]) was 6.71 upbm affinity estimate (log intensity, higher = more binding, comparable within an allelic series). For the same sequence, the binding signal (ALX1 [7]) was 9.15 upbm affinity estimate (log intensity, higher = more binding, comparable within an allelic series).

For GTCCTGCA, the binding signal (HESX1 [1]) was 6.29 upbm affinity estimate (log intensity, higher = more binding, comparable within an allelic series), the binding signal (HESX1 [2]) was 6.29 upbm affinity estimate (log intensity, higher = more binding, comparable within an allelic series) and the binding signal (HESX1 [8]) was 6.46 upbm affinity estimate (log intensity, higher = more binding, comparable within an allelic series). The binding signal (HESX1 [5]) was 6.46 upbm affinity estimate (log intensity, higher = more binding, comparable within an allelic series) and the binding signal (HESX1 [6]) was 6.53 upbm affinity estimate (log intensity, higher = more binding, comparable within an allelic series).

CCGCCCCC was tested, and the binding signal (HESX1 [1]) was 6.46 upbm affinity estimate (log intensity, higher = more binding, comparable within an allelic series), the binding signal (PRRX1 [9]) was 9.06 upbm affinity estimate (log intensity, higher = more binding, comparable within an allelic series) and the binding signal (HESX1 [2]) was 6.33 upbm affinity estimate (log intensity, higher = more binding, comparable within an allelic series). The binding signal (HESX1 [8]) was 6.51 upbm affinity estimate (log intensity, higher = more binding, comparable within an allelic series), the binding signal (HESX1 [5]) was 6.43 upbm affinity estimate (log intensity, higher = more binding, comparable within an allelic series) and the binding signal (HESX1 [6]) was 6.41 upbm affinity estimate (log intensity, higher = more binding, comparable within an allelic series). The binding signal (PRRX1 [10]) was 8.75 upbm affinity estimate (log intensity, higher = more binding, comparable within an allelic series).

For TAAATTCA, the binding signal (HESX1 [1]) was 7.34 upbm affinity estimate (log intensity, higher = more binding, comparable within an allelic series) and the binding signal (HESX1 [2]) was 7.46 upbm affinity estimate (log intensity, higher = more binding, comparable within an allelic series).

With CAATAATG the binding signal (HESX1 [1]) was 8.97 upbm affinity estimate (log intensity, higher = more binding, comparable within an allelic series) and the binding signal (HESX1 [2]) was 9.26 upbm affinity estimate (log intensity, higher = more binding, comparable within an allelic series).

In the case of AGGGTATA, the binding signal (HESX1 [1]) is reported as 7.35 upbm affinity estimate (log intensity, higher = more binding, comparable within an allelic series) and the binding signal (HESX1 [2]) is reported as 7.42 upbm affinity estimate (log intensity, higher = more binding, comparable within an allelic series).

For AATGAGAG, the binding signal (HESX1 [1]) was 7.5 upbm affinity estimate (log intensity, higher = more binding, comparable within an allelic series) and the binding signal (HESX1 [2]) was 7.55 upbm affinity estimate (log intensity, higher = more binding, comparable within an allelic series).

With AGAGGCAC the binding signal (HESX1 [1]) was 6.29 upbm affinity estimate (log intensity, higher = more binding, comparable within an allelic series), the binding signal (ALX4 [11]) was 8.1 upbm affinity estimate (log intensity, higher = more binding, comparable within an allelic series) and the binding signal (ALX4 [12]) was 8.02 upbm affinity estimate (log intensity, higher = more binding, comparable within an allelic series). For the same sequence, the binding signal (HESX1 [2]) was 6.48 upbm affinity estimate (log intensity, higher = more binding, comparable within an allelic series), the binding signal (HESX1 [8]) was 6.44 upbm affinity estimate (log intensity, higher = more binding, comparable within an allelic series) and the binding signal (HESX1 [5]) was 6.5 upbm affinity estimate (log intensity, higher = more binding, comparable within an allelic series). For the same sequence, the binding signal (HESX1 [6]) was 6.64 upbm affinity estimate (log intensity, higher = more binding, comparable within an allelic series).

In the case of AATTAACC, the binding signal (HESX1 [1]) is reported as 11.5 upbm affinity estimate (log intensity, higher = more binding, comparable within an allelic series), the binding signal (ALX4 [11]) is reported as 13.6 upbm affinity estimate (log intensity, higher = more binding, comparable within an allelic series) and the binding signal (PRRX1 [9]) is reported as 11 upbm affinity estimate (log intensity, higher = more binding, comparable within an allelic series). The binding signal (ALX4 [12]) was 12.7 upbm affinity estimate (log intensity, higher = more binding, comparable within an allelic series), the binding signal (HESX1 [2]) was 11.5 upbm affinity estimate (log intensity, higher = more binding, comparable within an allelic series) and the binding signal (ALX1 [3]) was 11.3 upbm affinity estimate (log intensity, higher = more binding, comparable within an allelic series). The binding signal (SHOX) was 9.27 upbm affinity estimate (log intensity, higher = more binding, comparable within an allelic series), the binding signal (ALX1 [4]) was 11.2 upbm affinity estimate (log intensity, higher = more binding, comparable within an allelic series) and the binding signal (PROP1 [13]) was 11.1 upbm affinity estimate (log intensity, higher = more binding, comparable within an allelic series). For the same sequence, the binding signal (HESX1 [8]) was 8.77 upbm affinity estimate (log intensity, higher = more binding, comparable within an allelic series), the binding signal (PROP1 [14]) was 10.7 upbm affinity estimate (log intensity, higher = more binding, comparable within an allelic series) and the binding signal (ALX3) was 10.3 upbm affinity estimate (log intensity, higher = more binding, comparable within an allelic series). For the same sequence, the binding signal (HESX1 [5]) was 10.3 upbm affinity estimate (log intensity, higher = more binding, comparable within an allelic series), the binding signal (PROP1 [15]) was 7.52 upbm affinity estimate (log intensity, higher = more binding, comparable within an allelic series) and the binding signal (HESX1 [6]) was 7.7 upbm affinity estimate (log intensity, higher = more binding, comparable within an allelic series). For the same sequence, the binding signal (ALX1 [7]) was 12.1 upbm affinity estimate (log intensity, higher = more binding, comparable within an allelic series) and the binding signal (PRRX1 [10]) was 13.2 upbm affinity estimate (log intensity, higher = more binding, comparable within an allelic series).

In the case of GCCGGCGA, the binding signal (HESX1 [1]) is reported as 6.47 upbm affinity estimate (log intensity, higher = more binding, comparable within an allelic series), the binding signal (PRRX1 [9]) is reported as 9.26 upbm affinity estimate (log intensity, higher = more binding, comparable within an allelic series) and the binding signal (HESX1 [2]) is reported as 6.42 upbm affinity estimate (log intensity, higher = more binding, comparable within an allelic series). For the same sequence, the binding signal (HESX1 [8]) was 6.45 upbm affinity estimate (log intensity, higher = more binding, comparable within an allelic series), the binding signal (HESX1 [5]) was 6.41 upbm affinity estimate (log intensity, higher = more binding, comparable within an allelic series) and the binding signal (HESX1 [6]) was 6.43 upbm affinity estimate (log intensity, higher = more binding, comparable within an allelic series). For the same sequence, the binding signal (PRRX1 [10]) was 9.42 upbm affinity estimate (log intensity, higher = more binding, comparable within an allelic series).

CCCAGTGC was tested, and the binding signal (HESX1 [1]) was 6.38 upbm affinity estimate (log intensity, higher = more binding, comparable within an allelic series), the binding signal (ALX4 [11]) was 8 upbm affinity estimate (log intensity, higher = more binding, comparable within an allelic series) and the binding signal (ALX4 [12]) was 8.11 upbm affinity estimate (log intensity, higher = more binding, comparable within an allelic series). For the same sequence, the binding signal (HESX1 [2]) was 6.3 upbm affinity estimate (log intensity, higher = more binding, comparable within an allelic series), the binding signal (HESX1 [8]) was 6.56 upbm affinity estimate (log intensity, higher = more binding, comparable within an allelic series) and the binding signal (HESX1 [5]) was 6.45 upbm affinity estimate (log intensity, higher = more binding, comparable within an allelic series). For the same sequence, the binding signal (HESX1 [6]) was 6.56 upbm affinity estimate (log intensity, higher = more binding, comparable within an allelic series).

For CCGAGGCC, the binding signal (HESX1 [1]) was 6.48 upbm affinity estimate (log intensity, higher = more binding, comparable within an allelic series), the binding signal (HESX1 [2]) was 6.46 upbm affinity estimate (log intensity, higher = more binding, comparable within an allelic series) and the binding signal (PROP1 [13]) was 6.73 upbm affinity estimate (log intensity, higher = more binding, comparable within an allelic series). For the same sequence, the binding signal (HESX1 [8]) was 6.41 upbm affinity estimate (log intensity, higher = more binding, comparable within an allelic series), the binding signal (PROP1 [14]) was 6.78 upbm affinity estimate (log intensity, higher = more binding, comparable within an allelic series) and the binding signal (HESX1 [5]) was 6.44 upbm affinity estimate (log intensity, higher = more binding, comparable within an allelic series). The binding signal (PROP1 [15]) was 6.47 upbm affinity estimate (log intensity, higher = more binding, comparable within an allelic series) and the binding signal (HESX1 [6]) was 6.42 upbm affinity estimate (log intensity, higher = more binding, comparable within an allelic series).
